Over roughly 81,000 sequences, “one-hybrid fitness for binding parS DNA” has its median near -0.17; the highest 2% begin near 0.51. This is one part of a sample in which the highest values are shown more often than they occur.
B1: Caulobacter ParB omega fusion; a variant is named by its letters at X, in order, B8GW30 (parent)
chain: MESVVVGEPGMSEGRRGLGRGLSALLGEVDAAPAQAPGEQLGGSREAPIEILQRNPDQPRRTFREEDLEDLSNSIREKGVLQPILVRPSPDTAGEYQIVAGERAWRAAQRAGLKTVPIMVRELDDLAVLEIGIIENVQRADLNVLEEALSYKVLMEKFERTQENIAQTIGKSXSHVANXMRLLXLPDEVQSYLVSGELTAXHARAIAAAADPVALAKQIIEGGLSVRETEALARKAPNLSAGKSKGGRPPRVKDTDTQALESDLSSVLGLDVSIDHRGSTGTLTITYATLEQLDDLCNRLTRGI

Variants of: B1
Assay: one-hybrid fitness for binding parS DNA (scaled: cognate 1, non-cognate 0); higher = stronger binding
Conditions: with parS DNA site
Outline: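 Pre- and post-selection plasmids were Illumina-sequenced, three replicate libraries were pooled, and any variant with under 10 reads was removed. The libraries were Caulobacter ParB with four specificity codons randomised, selected in E. coli USO through a HIS3 reporter whose site is 19 bp from the promoter. Cells grew 48 hours at 37°C on M9 without histidine, with 0.1 mM IPTG and 5 mM 3-AT. Fitness is the log change in variant-to-wild-type read ratio, rescaled against cognate and non-cognate.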

Variant	one-hybrid fitness for binding parS DNA
ECVT	≤ 0.2
WSQP	≤ 0.2
VYQR	≤ 0.2
KDPE	≤ 0.2
DISI	≤ 0.2
KTLW	≤ 0.2
RLCM	0.342
RPCG	≤ 0.2
RECG	0.221
RLCF	0.27
RCCG	1.03
RLCG	1
PASK	≤ 0.2
CNGG	≤ 0.2
SRGF	≤ 0.2
AQNP	≤ 0.2
TPWY	≤ 0.2
KCYT	≤ 0.2
VISS	≤ 0.2
QETP	≤ 0.2
PTTA	≤ 0.2
DTNY	≤ 0.2
RYMS	0.963
RYMP	≤ 0.2
RYMN	0.395

Variant	one-hybrid fitness for binding parS DNA
RYMH	≤ 0.2
RYMG	0.971
RYMD	≤ 0.2
RYMQ	≤ 0.2
RYML	≤ 0.2
RYMC	0.994
RYMK	≤ 0.2
RYMR	≤ 0.2
RYMT	0.887
LCMG	≤ 0.2
NWQY	≤ 0.2
NQMR	≤ 0.2
DFGS	≤ 0.2
NLVV	≤ 0.2
TGGR	≤ 0.2
HAMN	≤ 0.2
WKPV	≤ 0.2
DGVM	≤ 0.2
RPCN	≤ 0.2
APGA	≤ 0.2
LMVR	≤ 0.2
EFNL	≤ 0.2
WIWS	≤ 0.2
RSCP	≤ 0.2
RCCC	0.959

Variant	one-hybrid fitness for binding parS DNA
RSCD	≤ 0.2
RDCC	≤ 0.2
RSCC	0.915
RPCC	≤ 0.2
RRPF	≤ 0.2
RRIG	0.908
RRPQ	≤ 0.2
RRPG	0.891
RRIP	≤ 0.2
RRIM	≤ 0.2
TAAL	≤ 0.2
KHMS	≤ 0.2
RYTP	≤ 0.2
RYTC	0.903
RYTM	0.295
RYTH	≤ 0.2
RYTK	≤ 0.2
RYTR	≤ 0.2
RYTS	0.904
RYTN	0.429
RYTT	0.884
RYTG	0.992
RYTY	0.429
RYTD	≤ 0.2
RFHK	≤ 0.2

Variant	one-hybrid fitness for binding parS DNA
NTHH	≤ 0.2
YAER	≤ 0.2
SRAR	≤ 0.2
DHRG	≤ 0.2
WTKG	≤ 0.2
TPGV	≤ 0.2
PQLQ	≤ 0.2
RWAF	≤ 0.2
RWAM	≤ 0.2
RWFG	0.615
RWFK	≤ 0.2
KWFG	≤ 0.2
RWAG	0.72
TYPT	≤ 0.2
MSSI	≤ 0.2
DTPG	≤ 0.2
HKES	≤ 0.2
ANPQ	≤ 0.2
WNSC	≤ 0.2
RNNS	0.969
RNDS	0.823
RNDN	0.226
RNDP	≤ 0.2
RNND	≤ 0.2
RNNP	≤ 0.2

Variant	one-hybrid fitness for binding parS DNA
HDLV	≤ 0.2
IGRI	≤ 0.2
WCIS	≤ 0.2
PFSI	≤ 0.2
AYDD	≤ 0.2
RKYG	0.952
RKYN	0.297
RKGP	≤ 0.2
RKQM	≤ 0.2
RKLK	≤ 0.2
RKQR	≤ 0.2
RKLG	0.964
RKQG	0.913
RKGG	0.937
RKYD	≤ 0.2
RKGH	≤ 0.2
RKLY	0.402
ASNF	≤ 0.2
STMD	≤ 0.2
THAI	≤ 0.2
HFAT	≤ 0.2
VNIM	≤ 0.2
GRPC	≤ 0.2
ANQN	≤ 0.2
HYCT	≤ 0.2

Variant	one-hybrid fitness for binding parS DNA
RKHR	≤ 0.2
RKCM	0.286
RKHF	≤ 0.2
RKRG	0.851
RKRP	≤ 0.2
RKHG	0.925
RKCQ	≤ 0.2
RKRD	≤ 0.2
RKCG	0.971
QYTT	≤ 0.2
HLKG	≤ 0.2
TWTY	≤ 0.2
QNAG	≤ 0.2
GTTH	≤ 0.2
SETA	≤ 0.2
TDDG	≤ 0.2
QFHD	≤ 0.2
RMDF	0.223
RMRT	0.812
RMGT	0.937
RMNF	0.237
RMGK	≤ 0.2
RMND	≤ 0.2
RMDL	≤ 0.2
RMDT	0.794

Variant	one-hybrid fitness for binding parS DNA
RMRM	0.379
RMRQ	≤ 0.2
RMGF	0.269
RMNT	0.904
GTPS	≤ 0.2
EHHI	≤ 0.2
KHQH	≤ 0.2
PMNI	≤ 0.2
RECV	≤ 0.2
NATT	≤ 0.2
LRNV	≤ 0.2
MRHY	≤ 0.2
KGRF	≤ 0.2
YADG	≤ 0.2
YTRC	≤ 0.2
QWHV	≤ 0.2
RMSF	0.258
RMSM	0.37
RMYD	≤ 0.2
RMQD	0.318
RMYT	0.923
RMYP	≤ 0.2
RMQP	≤ 0.2
RMST	0.945
RMQT	0.921

Variant	one-hybrid fitness for binding parS DNA
VHYL	≤ 0.2
ADVS	≤ 0.2
GAPV	≤ 0.2
SQVL	≤ 0.2
AMKY	≤ 0.2
GIMG	≤ 0.2
SACQ	≤ 0.2
RWLW	≤ 0.2
RMFP	≤ 0.2
RMAH	0.282
RMAN	0.46
RMFD	≤ 0.2
RMAS	0.991
RMFS	1.07
PWEY	≤ 0.2
LATA	≤ 0.2
RLDI	≤ 0.2
ENYW	≤ 0.2
AEQK	≤ 0.2
RYFN	0.425
RYFP	≤ 0.2
RYFS	1.02
RYAS	0.917
RYAP	≤ 0.2
RYAH	≤ 0.2

Variant	one-hybrid fitness for binding parS DNA
PWFC	≤ 0.2
RMDD	≤ 0.2
RMLH	0.275
RMRS	0.868
RMDY	0.405
RMNY	0.529
RMLS	1.04
RMDS	1.02
RMRN	0.418
RMDP	≤ 0.2
RMRP	≤ 0.2
RMLN	0.439
FDLP	≤ 0.2
LARN	≤ 0.2
YKTN	≤ 0.2
PMMG	≤ 0.2
TDRN	≤ 0.2
IALI	≤ 0.2
HAQR	≤ 0.2
LQQY	≤ 0.2
RMYN	0.47
RMNS	0.911
RMNP	≤ 0.2
RMYS	1.01
RMNH	0.287

Variant	one-hybrid fitness for binding parS DNA
RMYH	0.234
AHEC	≤ 0.2
EPSR	≤ 0.2
TPDV	≤ 0.2
PQMC	≤ 0.2
RNTM	0.233
RNTD	≤ 0.2
RNTN	0.357
RNTK	≤ 0.2
RNTT	0.746
RNTP	≤ 0.2
RNTG	0.908
RNTY	0.368
RNTR	≤ 0.2
RNTH	≤ 0.2
RNTS	0.964
RNTC	0.865
NCAN	≤ 0.2
MWTR	≤ 0.2
DRQW	≤ 0.2
ADQL	≤ 0.2
NGAG	≤ 0.2
HAPM	≤ 0.2
HNLP	≤ 0.2
SYAS	≤ 0.2

Variant	one-hybrid fitness for binding parS DNA
RFDD	≤ 0.2
RFNG	1
NFNG	≤ 0.2
RFDG	0.814
DFNG	≤ 0.2
AFDG	≤ 0.2
LMSV	≤ 0.2
AAST	≤ 0.2
SSPQ	≤ 0.2
THVR	≤ 0.2
DHYT	≤ 0.2
GFSS	≤ 0.2
RYVT	0.716
RYKN	0.394
RYKT	0.708
RYKH	≤ 0.2
RYVR	≤ 0.2
RYVK	≤ 0.2
HYNK	≤ 0.2
QWNN	≤ 0.2
PIAM	≤ 0.2
LLNT	≤ 0.2
MIIT	≤ 0.2
IARP	≤ 0.2
RGVW	≤ 0.2

Variant	one-hybrid fitness for binding parS DNA
RRDM	≤ 0.2
RRKS	0.684
RRVN	0.268
RRNM	0.656
RRKN	0.84
RCNM	0.349
RRKP	0.338
RCKN	0.463
RRKM	0.802
RRKD	≤ 0.2
RRVM	≤ 0.2
RCKM	0.402
IVNW	≤ 0.2
TART	≤ 0.2
ACQS	≤ 0.2
MKRG	≤ 0.2
RCRM	0.365
RCKH	≤ 0.2
RRKH	0.623
RRRM	0.762
RRVS	0.708
RRVH	≤ 0.2
RRVD	≤ 0.2
RRYM	0.206
RRVP	≤ 0.2

Variant	one-hybrid fitness for binding parS DNA
GKVS	≤ 0.2
NRQG	≤ 0.2
ATIC	≤ 0.2
YVNR	≤ 0.2
QQAI	≤ 0.2
DVWA	≤ 0.2
SVIA	≤ 0.2
PVHA	≤ 0.2
PVSA	≤ 0.2
RVPA	0.324
RVWA	0.616
RVIA	0.522
RVSA	0.581
NVWA	≤ 0.2
RVHA	0.552

Reference: a collection of fitness landscapes (doi:10.1016/j.celrep.2020.107928)
